Experiment [1] is described as follows: A CellTox Green Cytotoxicity Assay to monitor cytotoxicity in HEK293 cells - 8 hour (AID 1224884). Note: nearly all actives have a fitted effect of over 35% in size. In outline:
(§1)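 Homogeneous no-lysis format: HEK293 cell suspension mixed with CellTox Green reagent, seeded, incubated 5 h at 37 C/5% CO2, then dosed by pintool with compound in DMSO.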

Experiment [2] is described as follows: qHTS RealTime-Glo MT Cell Viability Assay in HepG2 cells - 16 hour (AID 1224885). Note: nearly all actives have a fitted effect of over 50% in size. Note: potency is the fitted concentration of half-maximal effect. In outline:
(§2)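 Tox21 10K library screened in qHTS format on HepG2 cells carrying RealTime-Glo reagents. Compounds were added after a 5 h preincubation, and the luminescent signal from continuous culture was measured repeatedly during 40 h treatment.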
In general terms: Quantitative high-throughput screening tests each substance at several concentrations.

Experiment [3] is described as follows: qHTS RealTime-Glo MT Cell Viability Assay in HEK293 cells - 24 hour (AID 1224886). Note: nearly all actives have a fitted effect of over 50% in size. Note: potency is the fitted concentration of half-maximal effect. In outline: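 Luminescence generated by NanoLuc from substrate produced by living HEK293 cells served as the viability signal. Each value reflects the reading at its stated time point during continuous 40 h compound exposure at 37 C.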
Experiment [4] can be described thus: qHTS RealTime-Glo MT Cell Viability Assay in HepG2 cells - 0 hour (AID 1224889). Note: nearly all actives have a fitted effect of over 50% in size. The method in brief: as §2
The target in experiment [5] is Estrogen receptor (Homo sapiens) (UniProt P03372). Nature of the experiment: qHTS assay to identify small molecule antagonists of the estrogen receptor alpha (ER-alpha) signaling pathway using the BG1 cell line in the presence of 0.1 nM 17-beta-estradiol (AID 1259244). Note: nearly all actives have a fitted effect of over 50% in size. Note: potency is the fitted concentration of half-maximal effect. In outline: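 Seeding of stripped-serum-adapted VM7Luc4E2 cells, 24 h attachment, compound transfer, then 0.1 nM final 17beta-estradiol; after 22 h incubation, ONE-Glo reagent and luminescence reading.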

Experiment [6] is described as follows: qHTS assay to identify small molecule HDAC inhibitors (AID 1259364).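 Note: wild-type HCT-116 cells with endogenous class I/II HDAC activity; top concentration of the series differs between compounds; nearly all actives have a fitted effect of over 45% in size.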 In outline:
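After a 2 hr compound incubation (37C, 5% CO2), HCT-116 cells seeded at 1,500/well the day before received HDAC-Glo reagent; signal read as luminescence after 30 min at room temperature.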

Experiment [7] in a line: qHTS assay to identify small molecule HDAC inhibitors - cell viability counter screen (AID 1259365). In outline: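 Cytotoxicity was gauged in wild-type HCT-116 cells after a brief 2hr treatment with DMSO-dissolved compounds at 37C and 5% CO2, using CellTiter-Glo luminescence developed for 30min at room temperature.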
A short description of experiment [8]: qHTS assay to identify small molecule agonists of the sonic hedgehog signaling (Shh) pathway (AID 1259368; calls by dose curve;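 note: NIH/3T3-derived 3T3Gli1-Luc cells carrying a stable Gli1-driven firefly luciferase reporter; series mostly up to about 92 µM; nearly all actives have a fitted effect of over 15% in size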). In outline:
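Stable NIH/3T3 Gli1-Luc reporter clone; 24 hr cpd exposure after a 4 hr settling period; luminescence endpoint.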

A short description of experiment [9]: qHTS assay to identify small molecule antagonists of the sonic hedgehog signaling (Shh) pathway (AID 1259369; calls by dose curve; note: nearly all actives have a fitted effect of over 45% in size; note: potency is the fitted concentration of half-maximal effect). The method in brief:
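Gli1 transcriptional reporter (firefly Luc) in NIH/3T3 background, conditioned-medium activated. 24hr exposure, luminescence endpoint.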

Experiment [10] addresses Estrogen receptor beta (Homo sapiens) (UniProt Q92731). Description: qHTS assay to identify small molecule agonists of the estrogen receptor beta (ER-beta) signaling pathway (AID 1259377; active = well fitted activation curve with a large enough effect in the signal ratio in the repeat runs, not every such curve was filed as active; the % refers to the signal ratio). The method in brief:
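Measured by fluorescence intensity from a B/G FRET beta-lactamase substrate (2 h, room temperature) in ER-beta-UAS-bla HEK293T cells treated with DMSO-dissolved compounds for 16 hr at 37C and 5% CO2.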

Experiment [11] has the same target. Description: qHTS assay to identify small molecule antagonists of the estrogen receptor beta (ER-beta) signaling pathway (AID 1259378; active = well fitted inhibition curve with a large enough effect in the signal ratio in the repeat runs, not every such curve was filed as active; the % refers to the signal ratio; note: potency is the fitted concentration of half-maximal effect). In outline: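 ER-beta-UAS-bla HEK293T (GripTite) cells in 2% charcoal-stripped FBS medium were preincubated 6 hr at 37C, dosed with compound, then stimulated with 1 nM E2 (final) for 16 hr; beta-lactamase reporter read by B/G FRET fluorescence after 2 hr substrate loading.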

Experiment [12] can be described thus: A CellTox Green Cytotoxicity Assay to monitor cytotoxicity in HEK293 cells - 16 hour (AID 1224888). Note: nearly all actives have a fitted effect of over 35% in size. In outline:
as §1

Experiment [13] is described as follows: A CellTox Green Cytotoxicity Assay to monitor cytotoxicity in HepG2 cells - 8 hour (AID 1224890). Note: nearly all actives have a fitted effect of over 45% in size. Note: potency is the fitted concentration of half-maximal effect. The method in brief: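 Fluorescent DNA-binding dye, 600 HepG2 cells/well, 5 h preincubation then compound in DMSO; same plates read at 0–40 h, 37 C.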
Experiment [14] in a line: qHTS assay to identify small molecule antagonists of the estrogen receptor alpha (ER-alpha) signaling pathway using the BG1 cell line in the presence of 0.1 nM 17-beta-estradiol - cell viability counter screen (AID 1259241). Note: nearly all actives have a fitted effect of over 40% in size. Note: potency is the fitted concentration of half-maximal effect. The method in brief: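 Viability in VM7Luc4E2 cells after 22 hr compound exposure under 0.1 nM 17beta-estradiol stimulation, by CellTiter-Fluor.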

A short description of experiment [15]: qHTS assay to identify small molecule antagonists of the androgen receptor (AR) signaling pathway using the MDA cell line in the presence of 0.5 nM R1881 - cell viability counter screen (AID 1259242). Note: nearly all actives have a fitted effect of over 45% in size. Note: potency is the fitted concentration of half-maximal effect. The method in brief:
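Human breast carcinoma MDA-kb2 cells, cultured without CO2, receive compounds alongside 0.5 nM (final) R1881 agonist. After 16 hr at 37C, viability is taken as live-cell protease signal.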

Experiment [16] in a line: qHTS assay to identify small molecule agonists of the sonic hedgehog signaling (Shh) pathway - cell viability counter screen (AID 1259366). Note: nearly all actives have a fitted effect of over 50% in size. Note: potency is the fitted concentration of half-maximal effect. The method in brief:
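Stable Gli1-Luc NIH/3T3 clone, 2,000 cells/well. Compound exposure 24hr at 37C. Read-out: CellTiter-Fluor fluorescence.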

Experiment [17] in a line: qHTS assay to identify small molecule antagonists of the sonic hedgehog signaling (Shh) pathway - cell viability counter screen (AID 1259367). Note: nearly all actives have a fitted effect of over 55% in size. Note: potency is the fitted concentration of half-maximal effect. In outline:
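Cytotoxicity was assessed in parallel with Shh reporter activity by measuring live-cell protease fluorescence (CellTiter-Fluor) in NIH/3T3 cells stably carrying Gli1-Luc, treated with compound under conditioned medium stimulation for 23 hr plus 1 hr reagent incubation.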

Experiment [18] addresses Androgen receptor (Homo sapiens) (UniProt P10275). Description: qHTS assay to identify small molecule antagonists of the androgen receptor (AR) signaling pathway using the MDA cell line in the presence of 0.5 nM R1881 (AID 1259243). Note: nearly all actives have a fitted effect of over 50% in size. Note: potency is the fitted concentration of half-maximal effect. The method in brief: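 Cells: MDA-kb2 (MMTV-luc). Stimulus: 0.5 nM R1881. Time: 16 hr, 37C, no CO2. Detection: ONE-Glo luminescence after 30 min at RT.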

The nature of experiment [19]: qHTS RealTime-Glo MT Cell Viability Assay in HEK293 cells - 8 hour (AID 1224887). The method in brief:
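Measured as luminescence from the same continuously cultured HEK293 wells at successive time points (0, 8, 16, 24, 32, 40 h) after compound addition. Reagent present from seeding; dosing at 5 h; incubation 37 C.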

Structures are written as SMILES. Values without a mark were called inactive. Inconclusive results are not listed. The source made the active and inactive calls. Unless noted, calls come from the whole dose curve; as a rule, active = well fitted curve in the direction sought with a large enough effect in the repeat runs; inconclusive = weak or mixed curves; inactive = no such curve, though single readings can be large; an effect the other way counts as inactive or inconclusive.

Estrogen receptor (Homo sapiens), sequence (P03372 whole entry, looked up): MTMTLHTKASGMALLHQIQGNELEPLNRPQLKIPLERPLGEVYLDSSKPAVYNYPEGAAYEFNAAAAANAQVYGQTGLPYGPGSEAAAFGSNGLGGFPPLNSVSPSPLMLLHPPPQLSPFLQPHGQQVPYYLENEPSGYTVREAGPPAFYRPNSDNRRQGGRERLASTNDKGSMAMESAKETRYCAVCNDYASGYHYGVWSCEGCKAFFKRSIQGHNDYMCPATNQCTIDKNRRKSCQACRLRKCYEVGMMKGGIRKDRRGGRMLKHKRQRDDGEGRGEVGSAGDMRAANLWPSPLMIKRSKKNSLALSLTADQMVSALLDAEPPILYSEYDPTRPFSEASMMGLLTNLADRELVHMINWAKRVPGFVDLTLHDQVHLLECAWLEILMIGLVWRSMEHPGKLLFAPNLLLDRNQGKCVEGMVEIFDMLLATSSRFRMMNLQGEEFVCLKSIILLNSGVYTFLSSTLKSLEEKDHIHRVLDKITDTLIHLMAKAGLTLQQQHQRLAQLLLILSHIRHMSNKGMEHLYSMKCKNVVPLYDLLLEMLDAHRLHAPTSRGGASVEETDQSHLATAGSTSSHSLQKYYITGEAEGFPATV
Androgen receptor (Homo sapiens), sequence (P10275 whole entry, looked up): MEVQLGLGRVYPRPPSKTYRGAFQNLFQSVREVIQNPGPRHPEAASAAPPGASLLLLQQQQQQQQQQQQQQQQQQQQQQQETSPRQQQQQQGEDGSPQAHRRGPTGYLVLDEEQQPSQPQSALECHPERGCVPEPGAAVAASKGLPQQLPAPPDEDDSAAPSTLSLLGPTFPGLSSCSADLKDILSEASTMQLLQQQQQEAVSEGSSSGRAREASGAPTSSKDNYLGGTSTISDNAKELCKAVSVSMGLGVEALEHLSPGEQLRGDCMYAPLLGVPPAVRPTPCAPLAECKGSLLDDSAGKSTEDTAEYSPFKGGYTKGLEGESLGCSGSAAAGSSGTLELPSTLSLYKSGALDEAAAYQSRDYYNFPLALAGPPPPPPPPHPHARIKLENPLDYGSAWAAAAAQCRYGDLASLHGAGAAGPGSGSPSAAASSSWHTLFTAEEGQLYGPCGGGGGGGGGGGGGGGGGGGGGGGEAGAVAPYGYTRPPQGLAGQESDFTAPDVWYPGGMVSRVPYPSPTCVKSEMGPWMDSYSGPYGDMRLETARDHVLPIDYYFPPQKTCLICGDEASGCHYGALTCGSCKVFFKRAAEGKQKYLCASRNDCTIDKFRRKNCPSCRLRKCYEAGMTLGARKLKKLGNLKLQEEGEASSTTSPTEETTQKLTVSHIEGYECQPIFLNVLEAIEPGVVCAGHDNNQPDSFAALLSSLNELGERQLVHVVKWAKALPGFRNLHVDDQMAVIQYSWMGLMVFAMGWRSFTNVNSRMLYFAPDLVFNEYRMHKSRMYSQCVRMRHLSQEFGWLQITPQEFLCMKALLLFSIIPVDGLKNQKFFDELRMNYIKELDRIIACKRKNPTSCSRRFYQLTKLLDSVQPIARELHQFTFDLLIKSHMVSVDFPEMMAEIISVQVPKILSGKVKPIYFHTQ
Estrogen receptor beta (Homo sapiens), sequence (Q92731 whole entry, looked up): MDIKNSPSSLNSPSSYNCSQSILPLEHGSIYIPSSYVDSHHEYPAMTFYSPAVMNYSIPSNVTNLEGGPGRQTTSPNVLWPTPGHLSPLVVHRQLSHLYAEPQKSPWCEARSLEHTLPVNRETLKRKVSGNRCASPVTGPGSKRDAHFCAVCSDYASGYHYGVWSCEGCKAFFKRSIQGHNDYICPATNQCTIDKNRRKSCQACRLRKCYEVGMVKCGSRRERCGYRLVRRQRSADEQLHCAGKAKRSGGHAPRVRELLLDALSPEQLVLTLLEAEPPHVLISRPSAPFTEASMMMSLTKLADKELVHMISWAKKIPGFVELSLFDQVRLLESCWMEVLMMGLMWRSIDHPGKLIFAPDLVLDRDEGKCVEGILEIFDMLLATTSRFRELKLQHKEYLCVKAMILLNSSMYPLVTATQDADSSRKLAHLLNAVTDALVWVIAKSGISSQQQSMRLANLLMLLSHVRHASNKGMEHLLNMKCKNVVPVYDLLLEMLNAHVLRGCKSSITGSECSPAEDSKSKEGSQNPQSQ

Take `CCCCCCCCOC(=O)c1cc(O)c(O)c(O)c1`: the Potency result in [1], in experiment [4], in [6], in experiment [7] and in experiment [8] was “inactive” in each case. The Potency was 19.5 µM (active) in experiment [2]; 11 µM (active) in experiment [3]; 24.3 µM (active) in experiment [5]; 2.17 µM (active) in experiment [9]; 15.4 µM (active) in experiment [11]. For the same compound, in experiment [10], the outcome was inactive.

As for `C/C(=C\c1ccc(C(=O)O)cc1)c1ccc2c(c1)C(C)(C)CCC2(C)C`, the Potency entry in experiment [1], in [2], in experiment [3], in experiment [12], in experiment [4] and in [13] was “inactive” each time. The Potency entry in experiment [14], in experiment [15], in experiment [6], in experiment [7], in [16] and in experiment [17] was “inactive” throughout. For the same compound, the Potency result in experiment [8] and in experiment [9] was “inactive” each time. The compound was called inactive in experiment [10].

Regarding `Oc1ccc2c(c1)CCC2`, the Potency result in [1], in experiment [2], in experiment [3], in experiment [12], in experiment [4] and in [13] was “inactive” in each case. Moreover, the Potency entry in experiment [14], in [15], in experiment [18], in [5], in [6] and in [16] was “inactive” each time. Besides, the Potency result in [17], in experiment [8] and in experiment [11] was “inactive” in each case.

Consider `CC/C=C\C/C=C\C/C=C\CCCCCCCC(=O)OC`, for which the Potency entry in [1], in experiment [2], in experiment [3], in experiment [12], in experiment [13] and in experiment [14] was “inactive” throughout. The Potency entry in experiment [15], in experiment [5], in [6], in [7] and in experiment [8] was “inactive” throughout. Also, in experiment [9], the Potency was 43.3 µM (active).

In the case of `O=C1C=CC(=O)N1c1cccc(N2C(=O)C=CC2=O)c1`, the Potency result in experiment [1], in experiment [4], in experiment [6] and in experiment [8] was “inactive” each time. The Potency in experiment [2] was 15.5 µM (active); in experiment [3], 11 µM (active); in experiment [19], 19.5 µM (active); in [13] it was 17.4 µM (active); in experiment [14], 68.6 µM (active); in experiment [15], 61.1 µM (active). For the same compound, the Potency in experiment [18] was 61.1 µM (active); in experiment [5], 61.1 µM (active); in experiment [16], 8.63 µM (active); in [17], 7.7 µM (active); in experiment [9], 1.72 µM (active); in [11], 61.1 µM (active). Further, the result in [10] was inactive.

Turning to `CCCCCCCC/C=C\CCCCCCCC(=O)N(CCO)CCO`, the Potency result in [1], in experiment [2], in experiment [4], in experiment [13], in experiment [14] and in [15] was “inactive” throughout. Further, the Potency result in [6], in experiment [7], in experiment [17] and in [8] was “inactive” each time. Also, the Potency in experiment [3] was 43.5 µM (active); in experiment [19], 43.5 µM (active); in experiment [5] it was 30.5 µM (active); in experiment [9], 15.3 µM (active).

Take `Cc1cccc(C)c1C`: the Potency entry in [1], in experiment [2], in experiment [3], in [12], in [4] and in [13] was “inactive” each time. Also, the Potency entry in experiment [14], in experiment [15], in experiment [6], in experiment [17], in [8] and in [9] was “inactive” in each case.

On to `CCOC(=O)[C@H](O)[C@@H](O)C(=O)OCC`, for which the Potency entry in experiment [1], in [2], in experiment [3], in experiment [12], in [4] and in experiment [13] was “inactive” each time. Further, the Potency entry in experiment [14], in experiment [15], in experiment [18], in experiment [5], in experiment [6] and in experiment [16] was “inactive” throughout. Besides, the Potency entry in experiment [17], in experiment [8], in experiment [9] and in experiment [11] was “inactive” throughout.

For the compound `Cc1ccc(C=O)cc1`, the Potency result in experiment [1], in [2], in experiment [3], in [12], in [4] and in experiment [13] was “inactive” in each case. The Potency result in [14], in experiment [15], in experiment [5], in experiment [6], in experiment [16] and in [17] was “inactive” each time. In addition, the Potency result in experiment [8], in experiment [9] and in [11] was “inactive” each time. Moreover, the outcome in experiment [10] was inactive.
